The list is not random: actives were taken first. Their share in the collection is about 7.1%.
MCF10A rerep: A quantitative high throughput screen for small molecules that induce DNA re-replication in MCF 10a normal breast cells | 350,000 compounds, 2.9% hits | Potency, µM (top dose mostly 46.1 µM), without a hit: at the highest dose activity, positive = re-replication, most hits filed as activators | AID 624296, 2012 | MCF 10A DNA re-replication, Hoechst nuclear intensity, 48 h; note: % of control where 0% means no effect; nearly all actives have a fitted effect of over 50% in size
ELG1 genotoxic: qHTS screen for small molecules that induce genotoxicity in human embryonic kidney (HEK293T) cells expressing luciferase-tagged ELG1; HEK293T ELG1-luciferase reporter, luminescence, 16 h; Potency, µM (doses to about 46 µM), without a hit: top-dose activity change, positive = activation, usual class: activators; 330,000 compounds, 1.3% hits; AID 504466, 2011; note: % of control where 0% means no effect; nearly all actives have a fitted effect of over 60% in size
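DMSO vehicle served as control against compound-treated ELG1-luciferase HEK293T cells; exposure lasted 16 hr at 37 °C and 5% CO2, followed by ONE-Glo luminescence detection after 30 min.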
ELG1 DNA repair: qHTS screen for small molecules that inhibit ELG1-dependent DNA repair in human embryonic kidney (HEK293T) cells expressing luciferase-tagged ELG1; Potency, µM (top dose mostly 46.1 µM), for inactives: top-dose activity change, negative = inhibition, actives largely listed as inhibitors; 330,000 compounds, 2.3% hits; HEK293T ELG1-luciferase reporter, luminescence, 16 h; DNA damage induced by 5-fluorouridine; note: % is set by controls: 0 for no effect and ±100 for the full control effect; nearly all actives have a fitted effect of over 55% in size
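DMSO vehicle served as the neutral condition. Each well held 2,000 cells given 5-fluorouridine plus compound; after 16 hr at 37 °C/5% CO2, ONE-Glo was added and luciferase measured 30 min later.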
SW480 rereplic: A quantitative high throughput screen for small molecules that induce DNA re-replication in SW480 colon adenocarcinoma cells; SW480 DNA re-replication, Hoechst DNA content imaging, 48 h; AID 624297, 2012; 340,000 compounds, 1.8% hits; Potency, µM (titrated, usually from 46.1 µM), without a hit: top-dose re-replication activation, usual class: activators; note: % of control where 0% means no effect; nearly all actives have a fitted effect of over 55% in size
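Hoechst fluorescence of nuclei (405 nm excitation, 500-530 nm emission) measured by plate-scanning imager after 48 hr compound exposure at 37 C; re-replication scored as increased number of nuclei with elevated intensity.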
AT treatment: qHTS Assay for Identifying a Potential Treatment of Ataxia-Telangiectasia. F2112 A-T fibroblasts, KAP-1 phosphorylation AlphaLISA; neocarzinostatin DNA damage 30 min before lysis. 320,000 compounds, 0.19% hits. AID 485349, 2010. Potency, µM (top dose mostly 57.5 µM), without a hit: at the top dose activation, hits mostly activators; note: % of control where 0% means no effect; nearly all actives have a fitted effect of over 45% in size
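ATM-like activity read as KAP-1 phosphorylation via AlphaLISA donor/acceptor antibody pairs after lysis and 6 hr at 25C. Cells were ATM-null patient fibroblasts (F2112, hTERT), dosed 60 min, then exposed to the DSB inducer NCS for 30 min.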
p53 reactivation: qHTS assay for re-activators of p53 using a Luc reporter | H1299 p53-A138V BP100-luciferase reporter, luminescence, 24 h | Potency, µM (top dose mostly 92.2 µM), inactives show at the top dose activity change, positive = activation, most hits filed as activators | 320,000 compounds, 0.063% hits; note: % of control where 0% means no effect; nearly all actives have a fitted effect of over 45% in size
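p53-null H1299 cells stably carrying temperature-sensitive p53-A138V and a BP100-luciferase reporter were pinned with compounds (4-point, 1:5 series) and held 24 hrs at 37 deg C. Luminescence was read 10 min after detection reagent.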
Starred values were filed as active, the others as inactive; ? = inconclusive; . = no result given; [ ] = another dose, or the depositor's remark. Calls come from the whole dose curve; as a rule, active = well fitted curve in the direction sought with a large enough effect; inconclusive = small, poorly fitted or top-dose-only effect, or another doubt; inactive = no such curve, though single readings can be large; an effect the other way counts as inactive or inconclusive. Potency is the fitted concentration of half-maximal effect.

SMILES	MCF10A rerep	ELG1 genotoxic	ELG1 DNA repair	SW480 rereplic	AT treatment	p53 reactivation
CCOC(=O)C1CCN(CC(=O)Nc2c(C(=O)OC)[nH]c3ccc(Cl)cc23)CC1	?	-19%	21µM*	0%	-3%	-12%
CCOCCn1c(SC(C)C(C)=O)nc2c1c(=O)[nH]c(=O)n2C (stereo unspecified)	4%	6%	5%	-6%	9%	-2%
Cn1cc(/C=N/n2cnc3scc(-c4ccc(Cl)cc4)c3c2=O)c2ccccc21	0.33µM*	-1%	-3%	0.58µM*	-9%	3%
COc1ccc(-c2cc(C(=O)Nc3ccccc3O)c3ccccc3n2)cc1OC	10%	-11%	23µM*	?	1%	-4%
COC(=O)c1ccc(S(=O)(=O)N2CCCN(Cc3ccccc3)CC2)n1C	-4%	-5%	-10%	-15%	-2%	-4%
Cc1ncc(CO)c2c1Oc1nc(-c3ccccc3)nc(SCC(=O)N(C)c3ccccc3)c1C2	.	.	?	.	12%	-5%
Cc1oc(S(=O)(=O)N2CCCCC2)cc1NC(=O)Nc1ccc(F)cc1	8%	-1%	-11%	-8%	0%	-2%
COc1ccc(/C=C/C(=O)N(C)C2(C)CCS(=O)(=O)C2)cc1 (stereo unspecified)	3%	0%	17%	23µM*	8%	4%
CC(C)c1ccc2[nH]c3c(c2c1)CCC/C3=N\NC(=O)c1ccncc1	14%	-16%	18µM*	-2%	-5%	-6%
CCn1c(SCC(=O)NC(=O)c2ccccc2OC)nc2ccccc21	-2%	8%	16%	-3%	-11%	7%
Cc1cc(C(C)(C)C)ccc1OCCN1CCCC1	?	-7%	0%	0%	.	0%
O=C(Nc1nccs1)c1ccc(Br)c(S(=O)(=O)N2CCOCC2)c1	-37%	-4%	21µM*	-22%	5%	6%
COc1ccc(NC(=S)NC(NC(=O)c2cccc(Cl)c2)C(Cl)(Cl)Cl)c([N+](=O)[O-])c1 (stereo unspecified)	?	-5%	16µM*	?	-5%	-3%
CC(=O)c1cccc(Nc2nc(-c3ccccc3)nc3ccccc23)c1	?	-15%	23µM*	1%	-5%	-2%
CCOc1ccccc1NC(=O)c1ccccc1NC(=O)c1ccco1	29%	-1%	2%	?	1%	-7%
Cn1c(=O)c(=O)n(C)c2cc(S(=O)(=O)N3CCC(Cc4ccccc4)CC3)ccc21	8%	1%	3%	-3%	-1%	-5%
COc1ccc(-c2cncnc2-c2ccc(OC)cc2O)cc1	-6%	-18%	5.8µM*	-4%	21%	6%
Cn1ccc2cc(-c3ccc4ncnc(NCc5cccnc5)c4c3)ccc21	.	.	.	.	8%	.
Cc1cc(NC2=CC(=O)C(=O)c3ccccc32)no1	13µM*	.	.	?	.	.
CCOC(=O)C1CCN(C(=O)C2CCN(S(=O)(=O)c3cccc4nsnc34)CC2)CC1	-1%	1%	-5%	-8%	9%	10%
COc1cc2c(cc1OC)C1O[C@](CCCCN3C(=O)c4ccccc4C3=O)(C2)OC2=C1C(=O)c1ccccc1C2=O	.	.	.	.	-3%[11.5 µM]	.
COc1ccccc1CCc1nnc(CCC(=O)N(C)Cc2cccc3cnccc23)o1	4%	5%	?	-3%	-9%	6%
CCCCn1c(N)c(N(CC(C)C)C(=O)CCC2CCCCC2)c(=O)[nH]c1=O	1%	15%	-19%	7%	-6%	3%
Cc1ccccc1SCC(=O)NNC(=O)c1ccccc1O	-8%	?	-1%	13µM*	-6%	-15%
CCOC(=O)CS(=O)(=O)c1nc(-c2ccccc2)cc(C(F)(F)F)n1	?	-20%	?	2.6µM*	-4%	-15%
SMILES	MCF10A rerep	ELG1 genotoxic	ELG1 DNA repair	SW480 rereplic	AT treatment	p53 reactivation
COc1ccccc1-c1nc2cc3ccccc3cc2nc1-c1ccccc1OC	?	-3%	21µM*	9.2µM*	0%	-17%
Nc1nc(-c2ccc3ccccc3c2)cs1	5%	4.6µM*	?	0%	21%	0%
N#CC1CN(Cc2ccccc2)CN(Cc2ccccc2)C1	15µM*	-5%	13%	?	3%	4%
COC(=O)c1cc2ccc(OC)cc2c2cc(OC)c(OC)cc12	-26%	-6%	13µM*	24%	-2%	-1%
COc1cc2c(cc1OC)C1(Nc3c-2c(Cc2ccccc2)nn3-c2ccccc2)C(=O)Nc2ccccc21 (stereo unspecified)	6.5µM*	-8%	13µM*	?	.	0%
CC1CCCN(CC(=O)Nc2ccc(S(=O)(=O)NC3CCCCC3)cc2)C1 (stereo unspecified)	16µM*	1%	?	-1%	4%	8%
CC(=O)OCC1=C[C@@H]2OC(=O)C3=CO[C@@H](O[C@@H]4O[C@H](CO)[C@@H](O)[C@H](O)[C@H]4O)[C@H]1[C@@H]32	-9%	-2%	6%	-2%	3%	0%
CCc1cc2c(-c3ccccc3)cc(=O)oc2cc1OC(C)C(=O)O (stereo unspecified)	4%	0%	-3%	-5%	5%	3%
O=S(=O)(CCN1CCCCC1)Oc1ccc(Cl)cc1Cl	?	3%	10%	-5%	15%	1%
CCOc1ccc(OCc2cccc(C(=O)N3CCCCCC3)c2)cc1	?	?	?	11%	5%	-12%
C=CCn1cc(/C=C/c2cc[n+](C)cc2)c2ccccc21	?	-13%	?	?	2%	.
O=[N+]([O-])c1ccc(S(=O)(=O)NCCS(=O)(=O)N2CCN(c3ccccc3)CC2)cc1	-10%	-5%	?	-15%	9%	-2%
c1ccc(-c2nnc(NC3=NCCC3)o2)cc1	-1%	1.8µM*	?	-12%	3%	-4%

High-throughput results deposited in PubChem BioAssay by National Center for Advancing Translational Sciences (NCATS).
